Measurements from paper PMC3218832.

Target: RELARELA (p65 homodimer) (Homo sapiens, UniProt Q04206 1-307)
Test: protein binding microarray; high values mean tight binding
Conditions: dsDNA, one strand shown

RELARELA (p65 homodimer), sequence (Q04206 1-307): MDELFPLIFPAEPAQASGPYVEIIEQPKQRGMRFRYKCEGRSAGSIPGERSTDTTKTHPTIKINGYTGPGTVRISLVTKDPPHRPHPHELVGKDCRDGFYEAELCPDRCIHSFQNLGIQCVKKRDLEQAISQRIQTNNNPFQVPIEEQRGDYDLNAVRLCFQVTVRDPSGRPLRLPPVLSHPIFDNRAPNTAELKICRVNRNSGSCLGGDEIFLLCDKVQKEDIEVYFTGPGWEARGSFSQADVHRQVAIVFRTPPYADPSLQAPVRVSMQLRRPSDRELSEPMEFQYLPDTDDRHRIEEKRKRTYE

| Sequence | binding signal [z-score] |
| --- | --- |
| AGAGGTTCCCC | 0.439 |
| GGAGTTCCCCT | 2.77 |
| CGGTGCCTCCT | -0.441 |
| GAGTAAGCCCC | -0.458 |
| AGGATTTCCCT | 1.99 |
| AGGTTTATCCT | -0.465 |
| CGGTTTACCCC | 0.939 |
| GGGGGGCCCCT | 0.434 |
| CGGGTAGTCCC | 1.24 |
| GAGAATTCCCT | 1.81 |
| AAGTGCCTCCC | -0.0547 |
| CAAGAGTCCCC | 0.465 |
| CGGTAACTCCC | 1.08 |
| CAATTCCTCCT | 0.0653 |
| GAAATGCTCCC | -0.193 |
| GAGATACCCCT | -0.299 |
| GGGGAATTCCC | 4.86 |
| CAAGTTCCCCT | 0.677 |
| GAGTTCTTCCT | -0.0672 |
| CAGAATCTCCC | 0.546 |

| Sequence | binding signal [z-score] |
| --- | --- |
| GGAATCGTCCC | 0.862 |
| AAGTATTCCCT | 0.729 |
| AGATATCTCCT | -0.509 |
| CGAAAAATCCT | 0.627 |
| AGAAGCATCCC | -0.382 |
| AGGATCACCCT | -0.477 |
| CAGGAAACCCC | 2.37 |
| AAAAGCCTCCT | -1.11 |
| CAAATGCCCCT | 0.347 |
| GGGTAACCCCT | 1.23 |
| AGAGATTTCCT | 0.344 |
| GAGGGCTCCCC | -0.357 |
| AGATTCTTCCT | -0.0679 |
| GAATTAGTCCT | 0.155 |
| GAAGTGTCCCT | -0.0315 |
| CAGTGAACCCC | -0.0364 |
| CGGGAACCCCC | 2.26 |
| GGAGTCCTCCC | -0.114 |
| GAGAAACCCCC | 1.35 |

Target: p50p50 homodimer (Homo sapiens, UniProt P19838 7-356)
Test: as above
Conditions: dsDNA, one strand shown

p50p50 homodimer, sequence (P19838 7-356): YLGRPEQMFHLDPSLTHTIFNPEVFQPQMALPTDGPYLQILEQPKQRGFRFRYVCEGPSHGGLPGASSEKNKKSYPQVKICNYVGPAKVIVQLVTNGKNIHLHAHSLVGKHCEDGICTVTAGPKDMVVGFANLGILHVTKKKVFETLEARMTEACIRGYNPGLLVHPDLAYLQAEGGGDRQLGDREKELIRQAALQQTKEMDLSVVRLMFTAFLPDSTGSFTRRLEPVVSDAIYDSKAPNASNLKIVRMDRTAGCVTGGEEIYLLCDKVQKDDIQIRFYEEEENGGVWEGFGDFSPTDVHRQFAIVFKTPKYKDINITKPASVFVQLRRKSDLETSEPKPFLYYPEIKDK

| Sequence | binding signal [z-score] |
| --- | --- |
| AGAGGTTCCCC | 1.06 |
| GGAGTTCCCCT | 1.14 |
| CGGTGCCTCCT | -0.702 |
| GAGTAAGCCCC | 0.604 |
| AGGATTTCCCT | 1.23 |
| AGGTTTATCCT | -0.953 |
| CGGTTTACCCC | 0.564 |
| GGGGGGCCCCT | 0.995 |
| CGGGTAGTCCC | 0.936 |
| GAGAATTCCCT | 1.39 |
| AAGTGCCTCCC | -1.21 |
| CAAGAGTCCCC | 1.31 |
| CGGTAACTCCC | 0.598 |
| CAATTCCTCCT | -1.06 |
| GAAATGCTCCC | -0.556 |
| GAGATACCCCT | 0.87 |
| GGGGAATTCCC | 2.07 |
| CAAGTTCCCCT | 1.46 |
| GAGTTCTTCCT | -1.52 |
| CAGAATCTCCC | 0.713 |

| Sequence | binding signal [z-score] |
| --- | --- |
| GGAATCGTCCC | 0.42 |
| AAGTATTCCCT | 0.846 |
| AGATATCTCCT | -1.24 |
| CGAAAAATCCT | -0.702 |
| AGAAGCATCCC | -1.4 |
| AGGATCACCCT | -0.136 |
| CAGGAAACCCC | 1.03 |
| AAAAGCCTCCT | -1.28 |
| CAAATGCCCCT | 1.15 |
| GGGTAACCCCT | 0.71 |
| AGAGATTTCCT | -0.498 |
| GAGGGCTCCCC | 0.0285 |
| AGATTCTTCCT | -0.78 |
| GAATTAGTCCT | -1.6 |
| GAAGTGTCCCT | 0.834 |
| CAGTGAACCCC | -0.483 |
| CGGGAACCCCC | 0.986 |
| GGAGTCCTCCC | -0.916 |
| GAGAAACCCCC | 1.41 |

Target: T1, p52p52 homodimer (Homo sapiens, UniProt Q00653 4-332)
T1 sequence: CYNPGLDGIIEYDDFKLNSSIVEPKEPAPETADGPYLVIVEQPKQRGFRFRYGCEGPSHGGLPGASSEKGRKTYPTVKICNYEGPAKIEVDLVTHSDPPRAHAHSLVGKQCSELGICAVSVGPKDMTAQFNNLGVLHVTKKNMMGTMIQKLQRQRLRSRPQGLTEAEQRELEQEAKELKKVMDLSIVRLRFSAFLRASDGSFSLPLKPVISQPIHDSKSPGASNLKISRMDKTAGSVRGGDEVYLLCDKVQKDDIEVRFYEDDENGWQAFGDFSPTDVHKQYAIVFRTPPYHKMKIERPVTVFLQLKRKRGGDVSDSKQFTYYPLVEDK
Test: as above
Conditions: dsDNA, one strand shown

| Sequence | binding signal [z-score] |
| --- | --- |
| AGAGGTTCCCC | 1.33 |
| GGAGTTCCCCT | 2.83 |
| CGGTGCCTCCT | -0.485 |
| GAGTAAGCCCC | 0.178 |
| AGGATTTCCCT | 2.18 |
| AGGTTTATCCT | -0.558 |
| CGGTTTACCCC | 0.746 |
| GGGGGGCCCCT | 1.67 |
| CGGGTAGTCCC | 1.66 |
| GAGAATTCCCT | 2.1 |
| AAGTGCCTCCC | -0.495 |
| CAAGAGTCCCC | 1.01 |
| CGGTAACTCCC | 1.03 |
| CAATTCCTCCT | -0.655 |
| GAAATGCTCCC | -0.401 |
| GAGATACCCCT | 0.576 |
| GGGGAATTCCC | 3.41 |
| CAAGTTCCCCT | 2.18 |
| GAGTTCTTCCT | -0.678 |
| CAGAATCTCCC | -0.063 |

| Sequence | binding signal [z-score] |
| --- | --- |
| GGAATCGTCCC | 0.582 |
| AAGTATTCCCT | 0.794 |
| AGATATCTCCT | -0.623 |
| CGAAAAATCCT | -0.361 |
| AGAAGCATCCC | -0.607 |
| AGGATCACCCT | -0.277 |
| CAGGAAACCCC | 1.38 |
| AAAAGCCTCCT | -0.721 |
| CAAATGCCCCT | 1.14 |
| GGGTAACCCCT | 1.97 |
| AGAGATTTCCT | -0.5 |
| GAGGGCTCCCC | -0.0309 |
| AGATTCTTCCT | -0.546 |
| GAATTAGTCCT | -0.565 |
| GAAGTGTCCCT | 0.946 |
| CAGTGAACCCC | -0.201 |
| CGGGAACCCCC | 2.98 |
| GGAGTCCTCCC | -0.266 |
| GAGAAACCCCC | 2.15 |

Target: RELA (p65) subunit of heterodimer;p50 subunit (Homo sapiens;Homo sapiens, UniProt Q04206;P19838 1-307;7-356)
Test: as above
Conditions: dsDNA, one strand shown

RELA (p65) subunit of heterodimer;p50 subunit, sequence (Q04206 1-307, chain 1 of 2): as the sequence (Q04206 1-307) above
RELA (p65) subunit of heterodimer;p50 subunit, sequence (P19838 7-356, chain 2 of 2): as the sequence (P19838 7-356) above

| Sequence | binding signal [z-score] |
| --- | --- |
| AGAGGTTCCCC | 1.54 |
| GGAGTTCCCCT | 2.64 |
| CGGTGCCTCCT | -0.873 |
| GAGTAAGCCCC | 0.392 |
| AGGATTTCCCT | 1.44 |
| AGGTTTATCCT | -1.01 |
| CGGTTTACCCC | 0.807 |
| GGGGGGCCCCT | 1.67 |
| CGGGTAGTCCC | 1.36 |
| GAGAATTCCCT | 1.68 |
| AAGTGCCTCCC | -0.501 |
| CAAGAGTCCCC | 1.4 |
| CGGTAACTCCC | 0.774 |
| CAATTCCTCCT | -0.688 |
| GAAATGCTCCC | -0.482 |
| GAGATACCCCT | 0.915 |
| GGGGAATTCCC | 3.6 |
| CAAGTTCCCCT | 1.97 |
| GAGTTCTTCCT | -0.535 |
| CAGAATCTCCC | 0.636 |

| Sequence | binding signal [z-score] |
| --- | --- |
| GGAATCGTCCC | 0.504 |
| AAGTATTCCCT | 0.606 |
| AGATATCTCCT | -0.927 |
| CGAAAAATCCT | -0.584 |
| AGAAGCATCCC | -0.83 |
| AGGATCACCCT | -0.316 |
| CAGGAAACCCC | 1.38 |
| AAAAGCCTCCT | -0.959 |
| CAAATGCCCCT | 1.2 |
| GGGTAACCCCT | 1.42 |
| AGAGATTTCCT | -0.403 |
| GAGGGCTCCCC | 0.109 |
| AGATTCTTCCT | -0.559 |
| GAATTAGTCCT | -0.821 |
| GAAGTGTCCCT | 0.67 |
| CAGTGAACCCC | -0.227 |
| CGGGAACCCCC | 2.47 |
| GGAGTCCTCCC | -0.571 |
| GAGAAACCCCC | 2.14 |
